From PubChem BioAssay
Compounds with a hit are over-represented: about 6.6% of the library has one in this group of screens.
PTAP TSG101 blk – blocks PTAP/TSG101 interaction to inhibit HIV-1 budding | 340,000 tested, under 10 active | Q99816 | AID 493005 | Fluorescence polarization, FITC-PTAP peptide / Tsg101 binding | Potency, µM (top dose mostly 115 µM), for the others: at the highest dose activity change, negative = inhibition, hits mostly inhibitors; active means well fitted inhibition curve with a large enough effect in the main read-out, with a control signal flat, not every such curve was filed as active; inconclusive means small, poorly fitted or top-dose-only effect, or effect the other way, or a change in a side signal; inactive means no such curve, though single readings can be large or run the other way; further: % of control where 0% means no effect
Target sequence (Q99816 whole entry, looked up): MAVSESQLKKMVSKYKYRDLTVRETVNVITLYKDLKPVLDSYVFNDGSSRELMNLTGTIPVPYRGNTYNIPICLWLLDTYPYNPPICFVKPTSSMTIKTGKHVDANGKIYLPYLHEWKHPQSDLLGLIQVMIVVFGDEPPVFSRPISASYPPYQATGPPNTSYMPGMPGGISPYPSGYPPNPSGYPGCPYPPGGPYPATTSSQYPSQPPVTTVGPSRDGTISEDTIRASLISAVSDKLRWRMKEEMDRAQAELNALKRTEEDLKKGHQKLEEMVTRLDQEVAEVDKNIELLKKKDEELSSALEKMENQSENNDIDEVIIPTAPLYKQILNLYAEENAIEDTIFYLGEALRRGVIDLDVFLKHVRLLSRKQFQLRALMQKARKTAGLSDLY
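Compounds were pin-transferred onto Tsg101 binding domain (10 uM final) in HEPES pH 7.5 buffer, then FITC-PTAP peptide was added at 50 nM final. After 20 min at RT, polarization reported peptide displacement across a qHTS concentration series.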
RGS4 inh – inhibitors of human regulator of G protein signaling 4; Transcreener GDP fluorescence polarization, RGS4-accelerated GTP hydrolysis; P49798; 0.039% of 390,000 active; AID 504845; Potency, µM (top dose mostly 114 µM), for the others: top-dose activity change, negative = inhibition, actives largely listed as inhibitors; further: on the % scale 0 is the no-effect control and ±100 the full control effect; nearly all actives have a fitted effect of over 75% in size
Target sequence (P49798 whole entry, looked up): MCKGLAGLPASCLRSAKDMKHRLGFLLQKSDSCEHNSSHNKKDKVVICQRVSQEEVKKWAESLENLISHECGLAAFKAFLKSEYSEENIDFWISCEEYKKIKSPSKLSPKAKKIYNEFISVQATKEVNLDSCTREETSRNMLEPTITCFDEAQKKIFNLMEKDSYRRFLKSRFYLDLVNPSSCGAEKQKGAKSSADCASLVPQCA
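MLSMR compounds (23 nl, pin-transferred) preincubated 10 min at room temperature with a 500nM (2x) first reagent, then RGS4 at 900nM (2x) plus Transcreener GDP mix added; fluorescence polarization (620/688 nm) read before and after 90 min at 30 °C.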
MCF10A rereplic – inducers of DNA re-replication in MCF 10A breast cells. Potency, µM (doses to about 46.1 µM), inactives show at the top dose activity, positive = re-replication, most hits filed as activators. 2.9% of 350,000 active. MCF 10A DNA re-replication, Hoechst nuclear intensity, 48 h. AID 624296; further: % of control where 0% means no effect; nearly all actives have a fitted effect of over 50% in size
KB-3-1 tox – kills parental KB-3-1 adenocarcinoma cells; Potency, µM (highest dose often 46.1 µM), most hits filed as cytotoxic; 1.4% of 400,000 active; KB-3-1 viability, CellTiter-Glo ATP luminescence, 72 h; further: on the % scale 0 is the no-effect control and ±100 the full control effect; nearly all actives have a fitted effect of over 60% in size
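Cytotoxicity in the drug-sensitive parental line KB-3-1 was scored as loss of CellTiter-Glo luminescence following 72 h incubation with compound. Values come from curve fitting of normalized concentration-response data.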
KB-V1 MDR tox – KB-V1 MDR subline cytotoxicity. Potency, µM (highest dose often 46.1 µM), actives largely listed as cytotoxic. 3.4% of 400,000 active. KB-V1 MDR cells viability, CellTiter-Glo, 72 h; further: on the % scale 0 is the no-effect control and ±100 the full control effect; nearly all actives have a fitted effect of over 60% in size
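Cells of the MDR subline KB-V1 are plated, dosed with compound at multiple concentrations, and incubated 72 h at 37 degrees C; CellTiter-Glo is then added and luminescence read after 10 min.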
SW480 rerep – induces DNA re-replication in SW480 colon adenocarcinoma cells | SW480 DNA re-replication, Hoechst DNA content imaging, 48 h | Potency, µM (top dose mostly 46.1 µM), for the others: at the top dose re-replication activation, usual class: activators | 1.8% of 340,000 active | AID 624297; further: % of control where 0% means no effect; nearly all actives have a fitted effect of over 55% in size
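Treated cells incubate 48 hr (37 C, 5% CO2), are stained 40 min with Hoechst, and nuclear fluorescence is enumerated; a rise in nuclei with high DNA signal marks re-replication.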
* hit, by the source's call; i = inactive; ? = inconclusive; . = no result shown; ! = repeats disagree; [ ] = another dose, or the depositor's remark. Unless noted, the call rests on the fitted dose curve; in most records, active means well fitted curve in the direction sought with a large enough effect; inconclusive means small, poorly fitted or top-dose-only effect, or another doubt; inactive means no such curve, though single readings can be large; an effect the other way counts as inactive or inconclusive. Potency means the concentration at half of the fitted maximal effect.

SMILES | PTAP TSG101 blk | RGS4 inh | MCF10A rereplic | KB-3-1 tox | KB-V1 MDR tox | SW480 rerep
c1ccc(Nc2nc(N3CCOCC3)nc(N3CCOCC3)n2)cc1 | -3% | -27% | ? | 16µM* | ? | 18%
CCOc1ccc(S(=O)(=O)N2CCCCC2)cc1NC(=O)Cc1ccsc1 | 0% | -13% | 3% | i | 12µM* | -4%
CCCOc1ccc(CNC(=O)CN2C(=O)c3cccnc3Oc3ccc(C)cc32)cc1 | . | 15% | . | i | i | .
COCCNC(=O)c1nn(-c2ccc(C)cc2)c(=O)n(C)c1=O | . | -2% | . | i | i | .
CN(C)c1ccc(C=O)cc1[N+](=O)[O-] | . | . | . | i | i | .
O=S(=O)(c1ccc(Br)c2nsnc12)N1CCOCC1 | 0% | 21% | 21µM* | i | i | ?
O=C1c2cccc3c2[C@@H](CCC3)CN1[C@@H]1CN2CCC1CC2 | . | . | 12% | . | . | 14%
Cn1c(=O)c2c(nc(NCCOc3ccc(C(C)(C)C)cc3)n2C)n(C)c1=O | -5% | -18% | 16µM* | i | i | -691%
CC(=O)Nc1sc(/C(C#N)=C/c2ccc(Cl)c(Cl)c2)nc1-c1ccc(C)cc1 | ? | 6% | 1.8µM* | i | i | ?
COc1cc(C(=O)Nc2cc(-c3ccccc3)[nH]n2)cc(OC)c1OC | -6% | 0% | 27% | ? | 18µM* | 11%
COc1ccc(Cl)cc1NC(=O)CCCn1c(C)c2cnn(-c3ccccc3)c(=O)c2c1C | . | -6% | . | i | i | .
CC(C)Cc1nnc(NC(=O)c2cc3c(s2)CCC3)s1 | 0% | -18% | 23µM* | i | i | 23µM*
N#C/C(=C\c1c(Oc2ccccc2F)nc2ccccn2c1=O)C(=O)NC1CCS(=O)(=O)C1 (configuration not stated) | -1% | -8% | 16µM* | i | i | ?
O=C1CCC(=O)N1CO | . | . | -1% | . | . | 0%
COc1ccc(-c2cc(NC=O)c3ncc(-c4cccc(C(=O)NCCN(C)C)c4)n3c2)cc1 | . | . | . | i | i | .
c1ccc(-c2ccc(-c3nc(-c4cccnc4)no3)cc2)cc1 | 1% | 0% | 17% | i | 16µM* | -8%
CCn1cc2nc(SCC(=O)Nc3ccc(OC)cc3OC)n(Cc3ccc(OC)cc3)c(=O)c2n1 | -4% | -39% | 3.3µM* | ? | ? | 7.3µM*
Cc1ccc(S(=O)(=O)NCc2ccccc2)cc1C(=O)N1CCCCCCC1 | -1% | -17% | 25% | i | 9.2µM* | ?
Cc1ccc(CSc2nc3cccnc3n2Cc2ccc(C(=O)NCCc3cccs3)cc2)cc1 | . | -5% | . | . | . | .
COc1ccc(OC)c(CNC(=O)CCc2c(C)nc3c(c2C)c(=O)n(C)c(=O)n3C)c1 | . | 6% | . | i | i | .
CCCCCN(CCCCC)c1ccc(/C=C/c2ccnc3ccccc23)cc1 | . | . | . | i | ? | .
Cc1cccc(C)c1NC(=O)c1nc(S(=O)(=O)Cc2ccccc2)ncc1Cl | 3% | ? | ? | ? | ? | ?
Cc1oc(-c2ccc(C(=O)NCc3ccc(F)cc3)cc2)nc1CS(=O)c1ccccc1 (configuration not stated) | . | -5% | . | i | i | .
Cc1ccc2nc3c(cc(C(=O)NCC4CCCO4)c(=N)n3C3CCCC3)c(=O)n2c1 (configuration not stated) | -6% | 13% | ? | i | ? | 10%
COc1cccc(CNC(=O)Cn2c(C)c3cnn(-c4ccccc4)c(=O)c3c2C)c1 | . | -2% | . | i | i | .
SMILES | PTAP TSG101 blk | RGS4 inh | MCF10A rereplic | KB-3-1 tox | KB-V1 MDR tox | SW480 rerep
CC(C)(C)Nc1c2ccccc2nc2ccccc12 | -2% | 4% | 15µM* | i | i | 23µM*
Cc1ccc(CNC(=O)CCS(=O)(=O)c2ccc3c(c2)CC(C)N3C(=O)C2CC2)cc1 (configuration not stated) | -1% | -4% | 10µM* | 21µM* | i | ?
Cc1ccc(Cl)cc1NC(=O)C(=O)NCC(c1cccnc1)N1CCc2ccccc21 (configuration not stated) | . | -19% | . | i | ? | .
Nc1nc(N)c2sc3nc4c(cc3c2n1)CCC4 | -13% | -22% | 0% | i | 21µM* | 0%
COc1cc(/C=N\NC(=O)c2ccc(Cl)cc2)ccc1Oc1ccc([N+](=O)[O-])cn1 | -3% | -31% | -4% | i | i | -8%
CCc1cc(=O)oc2c(C)c(OS(C)(=O)=O)ccc12 | -2% | -12% | -5% | i | 4.1µM* | -3%
COc1ccc(Cn2c(CCC(=O)NCc3cccc(Cl)c3)nc3cccnc32)cc1 | . | -3% | . | i | i | .
O=C(NCc1ccccn1)C1CC(c2ccccc2O)=NO1 (configuration not stated) | 0% | -2% | -31% | i | i | 1%
CCN(CC)c1ccc(/C=N/NC(=O)c2cccc(S(=O)(=O)N3CCOCC3)c2)c(O)c1 | -6% | -21% | 15µM* | 7.3µM* | ? | ?
O=C(Nc1ccc(OC(F)(F)F)cc1)NC1COc2ccccc2C1 (configuration not stated) | . | 18% | . | i | i | .
CCC1CCCCN1CCN1C(=O)C2C(C(=O)Nc3ccc(OC)cc3)C3C=CC2(O3)C1C(=O)NC1CCCCC1 (configuration not stated) | -4% | 26% | 9.2µM* | i | i | 17%
CCc1ccc(Nc2nc3ccccc3nc2NS(=O)(=O)c2ccccc2)cc1 | . | -12% | . | ? | 18µM* | .
Cc1ccc(S(=O)(=O)Nc2cccc(Cl)c2)cc1NC(=O)C1CC1 | -6% | -5% | 1% | ? | 21µM* | 3%
CC(C)N(c1ccccc1)c1ccc(NC(=O)C2CCCO2)cc1 (configuration not stated) | -5% | 10% | 3% | i | 21µM* | -3%
O=C(NCCc1ccccc1)c1coc(=O)c(Br)c1 | -12% | 6% | ? | ? | ? | 10µM*
CC1=C(C(=O)NCc2cccc(Cl)c2)C2(CCCCCC2)OC1=O | . | 5% | . | i | i | .
COc1ccc(C2=NOC(C(=O)NCc3ccccn3)C2)cc1 (configuration not stated) | -5% | -45%[56.9 µM] | 23% | i | ? | 9%
Cc1nc(-n2nc(C)c(Cc3ccccc3Cl)c2C)sc1C(=O)N1CCCCC1C (configuration not stated) | . | 0% | . | . | . | .
CCOCCCN1C(=O)CN(C2CCCCCC2)C(=O)C1c1ccc(OCC)c(OC)c1 (configuration not stated) | . | 3% | . | . | . | .
